From article PMC8384837, “Expanding the binding specificity for RNA recognition by a PUF domain” come the findings set out here.

The target in one assay is PUM1 PUF domain R5-MRV (Homo sapiens, UniProt Q14671 828-1176, C1007M;Q1011V). In words: yeast three-hybrid, YBZ-1, SC-Leu-His + 0.5 mM 3-AT, 4 days. Conditions: tags: N-Gal4 AD-HA kept; label: inside an RPR1-promoter hybrid RNA with tandem MS2 sites; ssRNA. The method, boiled down: (§1)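 Repeat regions from input (SC-Leu) and selection (SC-Leu-His + 0.5 mM 3-AT) plates were PCR-amplified and Illumina-sequenced after four days of growth. The cells were strain YBZ-1 with a LexA–MS2 coat fusion and a HIS3 reporter, co-expressing Pumilio-1 PUF domain libraries and matching RNA elements from a centromeric plasmid. The interaction score is the log change in variant frequency from input to selection, taken in log2 with a pseudocount of 1 for absent variants.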
As to “GGCUAGAACUAGUGGAUCCCCCGGCGCCCGGCGGCUCGAGCCCGGGUAAGUGUAAAUAGUCUGCAUGCCGCCGGGCGCCAUGCCUGCAGGUCGACUCUAGAAAACAUG”, the binding signal is 1.85 log2 enrichment (interaction score).

As to “GGCUAGAACUAGUGGAUCCCCCGGCGCCCGGCGGCUCGAGCCCGGGUAAGUGUUAAUAGUCUGCAUGCCGCCGGGCGCCAUGCCUGCAGGUCGACUCUAGAAAACAUG”, the binding signal was 2.34 log2 enrichment (interaction score). On the same count and under the same terms, for “GGCUAGAACUAGUGGAUCCCCCGGCGCCCGGCGGCUCGAGCCCGGGUAAGUGUGAAUAGUCUGCAUGCCGCCGGGCGCCAUGCCUGCAGGUCGACUCUAGAAAACAUG” the value was 2.45 log2 enrichment (interaction score).

A further assay concerns the target PUM1 PUF domain R4-PWG (Homo sapiens, UniProt Q14671 828-1176, N971P;H972W;Q975G). The description is as above. Conditions: tags: N-Gal4 AD-HA kept; label: inside an RPR1-promoter hybrid RNA with tandem MS2 sites; ssRNA. Summed up: as §1
Consider “GGCUAGAACUAGUGGAUCCCCCGGCGCCCGGCGGCUCGAGCCCGGGUAAGUGUACAUAGUCUGCAUGCCGCCGGGCGCCAUGCCUGCAGGUCGACUCUAGAAAACAUG”, for which the binding signal was 5.43 log2 enrichment (interaction score). Same read-out and setting: for “GGCUAGAACUAGUGGAUCCCCCGGCGCCCGGCGGCUCGAGCCCGGGUAAGUGUAUAUAGUCUGCAUGCCGCCGGGCGCCAUGCCUGCAGGUCGACUCUAGAAAACAUG” the value was 6.71 log2 enrichment (interaction score); for “GGCUAGAACUAGUGGAUCCCCCGGCGCCCGGCGGCUCGAGCCCGGGUAAGUGUAAAUAGUCUGCAUGCCGCCGGGCGCCAUGCCUGCAGGUCGACUCUAGAAAACAUG”, 5.84 log2 enrichment (interaction score).
